Records with an inconclusive call do not appear. Active and inactive are the calls of the source. The calls were made as follows, unless noted: active = hit-call score of the fitted dose curve at least 0.9, where 1 is the maximum; inactive = score below 0.9.
Tests used:
[1] = biological target: Hypoxia-inducible factor 1-alpha (Homo sapiens) (UniProt Q16665); test: ATG_HIF1a_CIS: Attagene CIS-FACTORIAL HepG2 Assay for human Hypoxia Inducible Factor 1 (HIF1A) (AID 2282951); details: HepG2 Attagene cis-factorial HIF1a reporter transcription; actives raise or lower the signal
In short: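 After 24 h chemical exposure of reporter-transfected HepG2 cells, reporter cDNA was PCR-amplified, labelled by 6-FAM primer extension (2 min 95 C, 20 s 68 C, 10 min 72 C), HpaI-cut (2 h, 37 C) and analysed by CE.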

[2] = biological target: Hepatocyte nuclear factor 6 (Homo sapiens) (UniProt Q9UBC0); test: ATG_HNF6_CIS: Attagene CIS-FACTORIAL HepG2 Assay for human Hepatocyte Nuclear Factor 6 (HNF6) (AID 2282952); details: HepG2 Attagene cis-factorial HNF6 reporter transcription; actives raise or lower the signal
In short: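 Reporter mRNA induction or loss in HepG2 after 24 h exposure; transient cis-MRTU transfection; fragments quantified by capillary electrophoresis; bidirectional analysis, DMSO as negative control.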

[3] = biological target: Heat shock factor protein 1 (Homo sapiens) (UniProt Q00613); test: ATG_HSE_CIS: Attagene CIS-FACTORIAL HepG2 Assay for human Heat Shock Transcription Factor 1 (HSE) (AID 2282953); details: HepG2 HSE cis-reporter, Attagene RNA transcription; actives raise or lower the signal
In short: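 Cells were transfected with cis-element-driven reporter constructs, dosed for 24 h, then total RNA was reverse-transcribed and reporter cDNA amplified, FAM-labelled and digested with HpaI. Fragments were resolved by capillary electrophoresis; gain or loss was fitted against DMSO.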

[4] = ATG_MRE_CIS: Attagene CIS-FACTORIAL HepG2 Assay for human Metal Responsive Element (MRE) (AID 2282954); details: HepG2 MRE cis-reporter transcription, Attagene multiplex; actives raise or lower the signal
In short: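 HepG2 cells transiently transfected with cis-element-driven reporter units; mRNA measured 24 h after dosing. Reporter transcripts quantified by RT-PCR, FAM labelling, HpaI digestion and capillary electrophoresis; bidirectional fit versus DMSO.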

[5] = ATG_PBREM_CIS: Attagene CIS-FACTORIAL HepG2 Assay for human Phenobarbital-responsive Enhancer Module (PBREM) (AID 2282955); details: HepG2 PBREM cis-reporter, Attagene multiplexed transcription; actives raise or lower the signal
In short: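 Measures endogenous factor action on a phenobarbital-responsive enhancer module. HepG2 transiently carrying cis reporters, 24 h treatment, mRNA read-out by RT-PCR plus capillary electrophoresis.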

[6] = biological target: Paired box protein Pax-6 (Homo sapiens) (UniProt P26367); test: ATG_Pax6_CIS: Attagene CIS-FACTORIAL HepG2 Assay for human Paired Box 6 (PAX6) (AID 2282956); details: HepG2 CIS-FACTORIAL PAX6 reporter transcription, RNA readout; actives raise or lower the signal
In short: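 Multiplexed cis-reporter HepG2 system; 24 h treatment; reporter mRNA read by RT-PCR/CE fluorescence; bidirectional fit vs DMSO.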

[7] = ATG_PXRE_CIS: Attagene CIS-FACTORIAL HepG2 Assay for human Pregnane X Receptor Element (PXRE) (AID 2282957); details: HepG2 Attagene CIS-FACTORIAL PXRE reporter, mRNA; actives raise or lower the signal
In short: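 Transiently transfected HepG2 cells were dosed and incubated for 24 h. RNA was then isolated, DNase-treated, reverse-transcribed and reporter sequences amplified. Labeled, HpaI-digested fragments were quantified by capillary electrophoresis against DMSO.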

[8] = ATG_PPRE_CIS: Attagene CIS-FACTORIAL HepG2 Assay for human Peroxisome Proliferator-activated Response Element (PPRE) (AID 2282958); details: HepG2 PPRE cis-element reporter, Attagene transcription factor profiling; actives raise or lower the signal
In short: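 PPRE activity in HepG2: transient cis-reporter transfection, 24 h compound incubation, reporter mRNA by RT-PCR and CE fluorescence; gain/loss fitted against DMSO.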

[9] = ATG_RORE_CIS: Attagene CIS-FACTORIAL HepG2 Assay for human RAR-related Orphan Receptor Element (RORE) (AID 2282959); details: HepG2 Attagene cis-factorial RORE reporter, mRNA; actives raise or lower the signal
In short: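 A 24-hour exposure of transfected HepG2 hepatoma cells precedes RNA isolation and reporter RT-PCR. Labeled products are digested with HpaI and resolved by capillary electrophoresis, with gain or loss of signal scored relative to DMSO.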

[10] = ATG_Sox_CIS: Attagene CIS-FACTORIAL HepG2 Assay for human SRY-box transcription factor (SOX) (AID 2282960); details: HepG2 Attagene cis-factorial SOX reporter, mRNA; actives raise or lower the signal
In short: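 HepG2, cis reporter units, 24 h exposure. Reporter mRNA: RT-PCR → FAM labelling → HpaI → CE fluorescence. Bidirectional fit vs DMSO.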

[11] = biological target: Transcription factor Sp1 (Homo sapiens) (UniProt P08047); test: ATG_Sp1_CIS: Attagene CIS-FACTORIAL HepG2 Assay for human Specificity Protein 1 (Sp1) (AID 2282961); details: HepG2 Sp1 cis-reporter transcription, actives raise or lower the signal
In short: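 Liver-derived HepG2 cells, cis-element reporter library, 24 h treatment; RNA isolated, cDNA amplified with reporter-specific primers, FAM-labeled fragments sized on capillary analyzer. DMSO baseline, bidirectional curve fit.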

[12] = ATG_SREBP_CIS: Attagene CIS-FACTORIAL HepG2 Assay for human Sterol Regulatory Element Binding (SREBP) (AID 2282962); details: HepG2 Attagene cis-factorial SREBP reporter, mRNA; actives raise or lower the signal
In short: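 mRNA induction of transfected cis-promoter reporters in HepG2 cells, 24 h post-dose. Detection: RT-PCR with 6-FAM-labelled products, HpaI digest, capillary electrophoresis. DMSO served as negative control and baseline.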

[13] = biological target: Signal transducer and activator of transcription 3 (Homo sapiens) (UniProt P40763); test: ATG_STAT3_CIS: Attagene CIS-FACTORIAL HepG2 Assay for human Signal Transducer and Activator of Transcription 3 (STAT3) (AID 2282963); details: HepG2, Attagene cis-factorial STAT3 reporter transcription; actives raise or lower the signal
In short: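 HepG2 cells transiently transfected with multiple cis-element-driven reporter units report endogenous transcription factor activity. After 24 h compound exposure, reporter mRNA is measured by RT-PCR, 6-FAM labelling, HpaI digestion and capillary electrophoresis. Fitted bidirectionally versus DMSO.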

[14] = ATG_TA_CIS: Attagene CIS-FACTORIAL HepG2 Assay for human TA Basal Promoter (AID 2282964); details: HepG2 Attagene CIS-factorial TA basal promoter reporter; actives raise or lower the signal
In short: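 Steps: transfect HepG2 with MRTUs; dose 24 h; isolate RNA, DNase-treat, reverse-transcribe; PCR and FAM-label reporter cDNA; digest with HpaI 2h at 37 C; run capillary electrophoresis. Activity fitted both directions against DMSO.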

[15] = ATG_TCF_b_cat_CIS: Attagene CIS-FACTORIAL HepG2 Assay for human T-Cell-Factor with beta-catenin (TCF/b-cat) (AID 2282965); details: HepG2 TCF/beta-catenin cis-reporter transcription, actives raise or lower the signal
In short: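 HepG2, transient MRTU transfection, cis-element-driven reporters (endogenous TFs). 24 h compound exposure. Readout: reporter mRNA by RT-PCR + 6-FAM primer extension, HpaI digest, capillary electrophoresis. Gain/loss fit vs DMSO baseline.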

[16] = ATG_TAL_CIS: Attagene CIS-FACTORIAL HepG2 Assay for human TAL Basal Promoter (AID 2282966); details: HepG2 Attagene cis-factorial TAL promoter reporter; actives raise or lower the signal;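 also: background control endpoint measuring basal TAL promoter reporter mRNA not a specific factor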
In short: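 Readout: reporter mRNA, fluorescence by CE. System: HepG2, transient multi-reporter transfection, endogenous TF activity. Exposure: 24 h. Analysis: bidirectional, DMSO-normalized; background control.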

[17] = ATG_TGFb_CIS: Attagene CIS-FACTORIAL HepG2 Assay for human Transforming Growth Factor (TGF) (AID 2282967); details: HepG2 Attagene CIS TGFb reporter, mRNA transcription; actives raise or lower the signal
In short: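 Cells were dosed for 24 hours, after which total RNA was reverse-transcribed and reporter sequences amplified, labeled and sized by capillary electrophoresis. Activity was fitted in both directions against DMSO.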

[18] = ATG_VDRE_CIS: Attagene CIS-FACTORIAL HepG2 Assay for human Vitamin D Receptor Element (VDRE) (AID 2282968); details: HepG2 VDRE cis-reporter transcription, actives raise or lower the signal
In short: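 Transiently transfected HepG2 cells carrying cis-regulated reporter transcription units were exposed for 24 h. Reporter mRNA was measured by RT-PCR with fluorescent labelling and capillary electrophoresis, and fitted in both directions against DMSO.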

[19] = biological target: Nuclear receptor subfamily 1 group I member 3 (Homo sapiens) (UniProt Q14994); test: ATG_CAR_TRANS: Attagene TRANS-FACTORIAL HepG2 Assay for human Constitutive Androstane Receptor (CAR) (AID 2282969; active = hit-call score of the fitted dose curve at least 0.9, where 1 is the maximum;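 also: activators raise reporter mRNA above DMSO so AC50 marks induction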); details: HepG2 Attagene TRANS-FACTORIAL CAR reporter
In short: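 HepG2 cells transiently transfected with GAL4-UAS reporter units; TRANS format reads activity of exogenous chimeric NR-Gal4 protein. After 24 h dosing, reporter mRNA quantified by RT-PCR, 6-FAM labelling and capillary electrophoresis; gain of signal fitted against DMSO.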

Measured: AC50

Transcription factor Sp1 (Homo sapiens), sequence (P08047 whole entry, looked up, the tested form may be a part): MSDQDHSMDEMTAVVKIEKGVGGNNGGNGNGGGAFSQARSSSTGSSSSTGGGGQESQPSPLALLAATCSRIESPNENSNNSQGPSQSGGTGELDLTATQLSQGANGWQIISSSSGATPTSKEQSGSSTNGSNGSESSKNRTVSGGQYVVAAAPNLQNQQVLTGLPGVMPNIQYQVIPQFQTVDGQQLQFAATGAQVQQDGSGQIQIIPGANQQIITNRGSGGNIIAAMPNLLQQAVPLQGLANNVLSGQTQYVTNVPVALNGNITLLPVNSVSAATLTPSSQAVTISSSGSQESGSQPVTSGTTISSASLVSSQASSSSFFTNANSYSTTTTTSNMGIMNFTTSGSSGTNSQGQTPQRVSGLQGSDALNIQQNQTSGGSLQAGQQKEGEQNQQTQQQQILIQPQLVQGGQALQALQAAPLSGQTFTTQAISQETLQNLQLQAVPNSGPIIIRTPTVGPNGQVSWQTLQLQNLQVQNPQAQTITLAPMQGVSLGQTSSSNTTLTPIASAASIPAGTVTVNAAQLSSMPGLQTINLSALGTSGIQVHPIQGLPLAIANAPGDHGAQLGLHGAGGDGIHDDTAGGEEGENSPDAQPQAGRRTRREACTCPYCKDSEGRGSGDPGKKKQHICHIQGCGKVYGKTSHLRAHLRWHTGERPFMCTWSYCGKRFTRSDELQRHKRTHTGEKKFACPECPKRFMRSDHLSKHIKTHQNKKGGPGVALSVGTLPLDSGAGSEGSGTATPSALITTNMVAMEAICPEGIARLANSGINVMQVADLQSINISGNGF
Hepatocyte nuclear factor 6 (Homo sapiens), sequence (Q9UBC0 whole entry, looked up, the tested form may be a part): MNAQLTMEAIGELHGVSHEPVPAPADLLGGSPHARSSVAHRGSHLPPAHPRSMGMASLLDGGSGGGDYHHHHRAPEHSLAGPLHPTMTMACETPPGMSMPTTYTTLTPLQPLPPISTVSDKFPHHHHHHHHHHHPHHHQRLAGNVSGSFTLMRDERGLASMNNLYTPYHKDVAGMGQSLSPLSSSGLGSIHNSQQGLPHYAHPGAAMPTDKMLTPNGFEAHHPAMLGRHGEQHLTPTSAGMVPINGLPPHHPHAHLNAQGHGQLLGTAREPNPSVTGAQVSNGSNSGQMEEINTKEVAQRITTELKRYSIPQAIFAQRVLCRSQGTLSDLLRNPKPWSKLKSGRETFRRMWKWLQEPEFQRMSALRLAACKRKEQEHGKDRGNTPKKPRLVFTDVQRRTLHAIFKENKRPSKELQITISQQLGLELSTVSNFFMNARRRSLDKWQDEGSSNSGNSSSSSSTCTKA
Heat shock factor protein 1 (Homo sapiens), sequence (Q00613 whole entry, looked up, the tested form may be a part): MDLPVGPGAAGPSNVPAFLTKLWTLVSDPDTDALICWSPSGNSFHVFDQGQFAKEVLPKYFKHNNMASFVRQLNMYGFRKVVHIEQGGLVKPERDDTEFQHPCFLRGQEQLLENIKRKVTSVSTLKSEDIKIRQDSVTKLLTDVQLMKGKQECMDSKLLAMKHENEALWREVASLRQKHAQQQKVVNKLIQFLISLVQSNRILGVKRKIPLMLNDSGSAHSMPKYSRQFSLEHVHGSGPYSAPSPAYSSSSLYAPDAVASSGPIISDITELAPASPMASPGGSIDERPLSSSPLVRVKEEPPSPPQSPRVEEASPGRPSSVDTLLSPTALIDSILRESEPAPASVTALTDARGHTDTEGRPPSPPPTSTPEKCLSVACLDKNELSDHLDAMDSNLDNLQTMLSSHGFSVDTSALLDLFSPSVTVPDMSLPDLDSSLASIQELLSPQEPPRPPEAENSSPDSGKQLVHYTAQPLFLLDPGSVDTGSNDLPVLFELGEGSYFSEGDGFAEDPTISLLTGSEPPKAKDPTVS
Signal transducer and activator of transcription 3 (Homo sapiens), sequence (P40763 whole entry, looked up): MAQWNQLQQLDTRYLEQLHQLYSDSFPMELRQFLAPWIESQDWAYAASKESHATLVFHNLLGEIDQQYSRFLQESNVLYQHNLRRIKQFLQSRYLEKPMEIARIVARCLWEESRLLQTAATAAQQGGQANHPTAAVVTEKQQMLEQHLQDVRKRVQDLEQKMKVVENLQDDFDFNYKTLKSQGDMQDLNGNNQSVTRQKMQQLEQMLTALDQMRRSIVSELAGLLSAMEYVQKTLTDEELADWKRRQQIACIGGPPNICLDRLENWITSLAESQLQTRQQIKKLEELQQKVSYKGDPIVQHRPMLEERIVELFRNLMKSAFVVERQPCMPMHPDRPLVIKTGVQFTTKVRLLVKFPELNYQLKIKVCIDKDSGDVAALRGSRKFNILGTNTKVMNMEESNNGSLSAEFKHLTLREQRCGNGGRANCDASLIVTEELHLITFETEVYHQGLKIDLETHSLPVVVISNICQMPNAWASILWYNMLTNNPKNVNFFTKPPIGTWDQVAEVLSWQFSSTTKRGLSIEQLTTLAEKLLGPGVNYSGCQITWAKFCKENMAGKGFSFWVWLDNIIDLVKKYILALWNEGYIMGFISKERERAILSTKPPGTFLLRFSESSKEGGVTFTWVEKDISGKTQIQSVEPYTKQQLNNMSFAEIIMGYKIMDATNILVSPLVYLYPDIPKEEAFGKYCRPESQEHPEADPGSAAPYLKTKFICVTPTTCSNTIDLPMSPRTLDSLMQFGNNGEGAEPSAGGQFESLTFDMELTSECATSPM
Hypoxia-inducible factor 1-alpha (Homo sapiens), sequence (Q16665 whole entry, looked up): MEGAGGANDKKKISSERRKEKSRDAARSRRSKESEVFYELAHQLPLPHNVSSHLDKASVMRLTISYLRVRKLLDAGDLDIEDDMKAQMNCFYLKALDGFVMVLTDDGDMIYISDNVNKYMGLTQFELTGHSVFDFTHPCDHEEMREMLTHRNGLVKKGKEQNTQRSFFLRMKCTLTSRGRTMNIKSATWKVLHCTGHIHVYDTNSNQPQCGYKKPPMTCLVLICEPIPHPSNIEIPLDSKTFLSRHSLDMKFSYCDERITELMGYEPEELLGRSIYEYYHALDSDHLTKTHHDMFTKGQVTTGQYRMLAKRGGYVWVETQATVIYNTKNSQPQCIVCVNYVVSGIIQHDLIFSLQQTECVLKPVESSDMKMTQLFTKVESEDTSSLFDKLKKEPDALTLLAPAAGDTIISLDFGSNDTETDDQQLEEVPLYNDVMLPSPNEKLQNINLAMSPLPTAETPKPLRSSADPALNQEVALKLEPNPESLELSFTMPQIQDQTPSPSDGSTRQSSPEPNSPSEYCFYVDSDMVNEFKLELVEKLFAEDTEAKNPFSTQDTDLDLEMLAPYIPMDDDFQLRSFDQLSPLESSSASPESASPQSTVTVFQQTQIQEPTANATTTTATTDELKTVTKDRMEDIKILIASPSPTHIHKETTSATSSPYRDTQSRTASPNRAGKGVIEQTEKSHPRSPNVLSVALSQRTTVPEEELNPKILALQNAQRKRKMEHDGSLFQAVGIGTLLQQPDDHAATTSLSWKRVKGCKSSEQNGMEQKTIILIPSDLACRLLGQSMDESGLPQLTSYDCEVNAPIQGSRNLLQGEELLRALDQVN
Paired box protein Pax-6 (Homo sapiens), sequence (P26367 whole entry, looked up): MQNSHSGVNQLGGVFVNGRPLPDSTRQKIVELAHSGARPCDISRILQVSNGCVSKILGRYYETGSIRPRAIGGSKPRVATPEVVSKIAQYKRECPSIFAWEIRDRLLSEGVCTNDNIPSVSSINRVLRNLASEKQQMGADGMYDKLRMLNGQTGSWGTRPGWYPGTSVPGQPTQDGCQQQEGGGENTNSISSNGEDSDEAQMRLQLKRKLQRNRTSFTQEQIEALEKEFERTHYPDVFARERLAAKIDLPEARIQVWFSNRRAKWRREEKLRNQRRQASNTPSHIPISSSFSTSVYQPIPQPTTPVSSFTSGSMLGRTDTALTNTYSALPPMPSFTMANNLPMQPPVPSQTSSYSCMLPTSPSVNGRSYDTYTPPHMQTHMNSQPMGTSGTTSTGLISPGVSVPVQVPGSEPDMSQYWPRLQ
Nuclear receptor subfamily 1 group I member 3 (Homo sapiens), sequence (Q14994 whole entry, looked up, the tested form may be a part): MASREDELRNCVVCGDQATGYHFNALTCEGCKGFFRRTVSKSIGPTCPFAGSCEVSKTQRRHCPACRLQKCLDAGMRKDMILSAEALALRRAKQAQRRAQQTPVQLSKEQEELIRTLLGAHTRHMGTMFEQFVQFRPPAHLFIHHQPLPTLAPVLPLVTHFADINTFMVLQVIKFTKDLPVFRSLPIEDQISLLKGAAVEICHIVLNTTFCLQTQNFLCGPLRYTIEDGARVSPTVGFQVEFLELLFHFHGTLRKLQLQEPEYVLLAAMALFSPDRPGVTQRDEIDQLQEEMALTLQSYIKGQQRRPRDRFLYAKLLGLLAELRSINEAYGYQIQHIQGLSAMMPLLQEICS

ClCCCCl
inactive: all assays above

O=C1c2ccccc2C(=O)C1C(=O)C(c1ccccc1)c1ccc(Cl)cc1 (stereo not drawn)
inactive: [1] | [14]
active: [2] 61.5 µM | [3] 62.8 µM | [4] 17.8 µM | [5] 9.73 µM | [6] 8.23 µM | [7] 1.51 µM | [8] 3.53 µM | [9] 8.58 µM | [10] 7.35 µM | [11] 7.69 µM | [12] 9.14 µM | [13] 167 µM | [15] 12.2 µM | [16] 161 µM | [17] 8.18 µM | [18] 2.93 µM

O=S(=O)(F)C(F)(F)C(F)(F)C(F)(F)C(F)(F)F
not listed: [19]
inactive: all other assays above

[Cl][Sn]([c]1ccccc1)([c]1ccccc1)[c]1ccccc1
inactive: [5] | [7] | [9] | [12] | [13] | [15] | [17]
active: [1] 0.252 µM | [2] 1.62 µM | [3] 0.243 µM | [4] 0.23 µM | [6] 0.248 µM | [8] 0.0117 µM | [10] 0.217 µM | [11] 1.66 µM | [14] 0.251 µM | [16] 1.13 µM | [18] 0.24 µM

From PubChem BioAssay (EPA / NIEHS)
